DT40 TDP1 CPT: qHTS for Inhibitors of human tyrosyl-DNA phosphodiesterase 1 (TDP1): qHTS in cells in presence of CPT | actives 12% (n = 420,000) | chicken DT40 Tdp1-/-;hTDP1 cells + 20 nM CPT, ATP luminescence, 48 h | Potency, µM (doses to about 46.2 µM), without a hit: top-dose activity change, negative = growth inhibition, most hits filed as inhibitors; further: potency means the concentration at half of the fitted maximal effect; nearly all actives have a fitted effect of over 55% in size
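Chicken DT40 Tdp1-/- cells complemented with human TDP1, 400 cells/well, exposed to compounds plus 20 nM camptothecin for at least 48 h at 37 C; viability read as ATP content by CellTiter-Glo luminescence.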
HT1080-NT tox: qHTS for induction of synthetic lethality in tumor cells producing 2HG: qHTS for the HT-1080-NT fibrosarcoma cell line. HT-1080-NT fibrosarcoma viability, CellTiter-Glo ATP luminescence, 48 h. actives 1.6% (n = 360,000). Potency, µM (highest dose often 46.1 µM), without a hit: at the top dose activity, negative = less viability, actives largely listed as cytotoxic;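 further: NT is the 2HG producing partner of a matched IDH1 knockdown line; potency means the concentration at half of the fitted maximal effect; 0% = DMSO-treated cells and -100% = media-only wells without cells; nearly all actives have a fitted effect of over 55% in size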
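Viability of the 2HG-overproducing fibrosarcoma line after 48 hours of compound exposure at 37 degrees C was determined by luminescence with CellTiter-Glo, and concentration-effect curves were then fitted and categorized.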
TDP1 cell noCPT: qHTS for Inhibitors of human tyrosyl-DNA phosphodiesterase 1 (TDP1): qHTS in cells in absence of CPT | DT40 Tdp1-/- hTDP1 cells, no CPT, ATP luminescence, 48 h | Potency, µM (doses to about 46.2 µM), for the others: top-dose activity change, negative = growth inhibition, most hits filed as inhibitors | actives 15% (n = 420,000) | AID 686978, 2013; further: potency means the concentration at half of the fitted maximal effect; nearly all actives have a fitted effect of over 55% in size
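DT40 Tdp1-/-;hTDP1 cells, no CPT (DMSO vehicle only), 400 cells/well; compounds pin-transferred; ≥48 hr, 37 °C; CellTiter-Glo 30 min RT dark, luminescence read.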
ELG1 repair inh: qHTS screen for small molecules that inhibit ELG1-dependent DNA repair in human embryonic kidney (HEK293T) cells expressing luciferase-tagged ELG1. AID 504467, 2011. actives 2.3% (n = 330,000). Potency, µM (titrated, usually from 46.1 µM), without a hit: at the top dose activity change, negative = inhibition, actives largely listed as inhibitors. HEK293T ELG1-luciferase reporter, luminescence, 16 h; DNA damage induced by 5-fluorouridine; further: potency means the concentration at half of the fitted maximal effect; nearly all actives have a fitted effect of over 55% in size
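Quantitative HTS, concentration-response format. 2,000 cells/well co-treated with 5-fluorouridine and compound, 16 hr in 5% CO2 at 37 °C; ONE-Glo luminescence read after 30 min.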
HT1080 IDH1KD tx: qHTS for induction of synthetic lethality in tumor cells producing 2HG: qHTS for the HT-1080-IDH1KD cell line. HT-1080 IDH1 knockdown viability, ATP luminescence, 48 h. Potency, µM (titrated, usually from 46.1 µM), for the others: at the top dose activity, negative = toxicity, hits mostly cytotoxic. actives 2% (n = 360,000). AID 686971, 2013;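 further: potency means the concentration at half of the fitted maximal effect; 0% = DMSO wells and -100% = cell-free medium wells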
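Cytotoxicity counter-line: IDH1KD HT-1080, 48 h, CellTiter-Glo. Curves classed by r2, magnitude and activity.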
IL1B secr inh: qHTS for Inhibitors of Inflammasome Signaling: IL-1-beta AlphaLISA Primary Screen; THP-1 LPS/ATP IL-1B secretion, AlphaLISA, 16 h; hits give low values; activity change, % at 57.5 µM; actives 4.7% (n = 360,000); AID 743279, 2014; in the data active means activity change below about -50%; inconclusive means mostly about -30% to -49%
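Secreted IL-1B measured by AlphaLISA bead assay after 16 h compound exposure of THP-1 cells; compounds (final up to 57.5 uM) added 1 h before LPS (250 ng/mL) and ATP (1.25 mM) stimulation; lower signal means less secretion.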
Numbers without * were called inactive; ? = inconclusive; · = no result shown; ! = a repeat was not active; [ ] = remark or other dose. The list is not random: actives were taken first. Their share in the collection is about 19%. Unless noted, the call rests on the fitted dose curve; in most records, active means well fitted curve in the direction sought with a large enough effect; inconclusive means small, poorly fitted or top-dose-only effect, or another doubt; inactive means no such curve, though single readings can be large; an effect the other way counts as inactive or inconclusive. Unless noted, on the % scale 0 is the no-effect control and ±100 the full control effect.

SMILES | DT40 TDP1 CPT | HT1080-NT tox | TDP1 cell noCPT | ELG1 repair inh | HT1080 IDH1KD tx | IL1B secr inh
CN[C@H]1CC[C@@H](c2ccc(Cl)c(Cl)c2)c2ccccc21 | 15µM*! | 7.31µM* | 15µM* | 18.6% | · | -21.4
Nc1ncnc2c1ncn2C1OC(CO)C(O)C1N (centres undefined) | -24.4% | 9.4% | ? | -0.3% | 0.1% | 11.8
COC1CCN(C(=O)c2ccc3oc(C(C)C)nc3c2)CC1 | 12.5% | 13.3% | -0.9% | ? | 3.1% | 24.1
CC(=O)C1=CCC(c2cccc(Cl)c2)N(S(=O)(=O)c2ccc(C)cc2)C1 (centres undefined) | 14.6µM* | ? | 10.3µM* | · | 14.6µM* | -85.1*
Cc1ccc(CNC(=O)C2CCN(c3nnc(N4CCCC4=O)s3)CC2)cc1 | 12.5% | -3.3% | -12.8% | -0.7% | -2.6% | -14.5
COc1ccc(CNC(=O)c2cc3cccc4c3n2CC(C)S4)cc1OC (centres undefined) | ? | · | 23.1µM* | · | · | ·
CC(=O)c1ccc(N2CCN(C(=O)Cc3ccccc3)CC2)c(F)c1 | ? | -0.2% | ? | -12.1% | 1.5% | 29.5
COc1ccc(S(=O)(=O)N2CCOC23CCN(S(=O)(=O)c2cccs2)CC3)cc1 | 13µM* | 7.4% | 16.4µM* | -10.0% | 8.8% | 1.0
Cc1ccc(-n2nc(-c3ccc(OC(F)(F)F)cc3)cc2N)cc1C | 6.1% | -29.1% | -5.6% | 26.3% | -18.9% | -5.6
CCOC(=O)N1CCN(Cc2nc3cc(NC(=O)c4cccc(C)c4)ccc3n2C(C)C)CC1 | 0.92µM* | · | 0.731µM* | · | · | ·
COc1ccc(N(C(C)C(=O)Nc2ccc(S(=O)(=O)N3CCOCC3)cc2)S(C)(=O)=O)cc1 (centres undefined) | 9.2% | -12.0% | ? | 1.6% | 8.0% | 12.1
O=C(CSc1nnc(COc2ccc(Br)cc2)o1)N1CCOCC1 | -33.2% | 20.6% | 18.4µM* | ? | -13.9% | 41.7
O=C(c1ccc(F)cc1)C1CCN(CCn2c(=S)[nH]c3ccccc3c2=O)CC1 | ? | · | 15µM* | · | · | ·
CN(CCc1ccccc1)C(=O)c1cccc(NC(=O)Cc2cccc(NC(=O)C3CCCN(C(=O)C4CCCC4)C3)c2)c1 (centres undefined) | ? | 2.3% | ? | · | 2.7% | 19.4
S=C(Nc1ccccc1)Nc1nc2ccccc2n1CCOc1ccccc1 | 18.4µM* | ? | 16.4µM* | 0.0% | ? | -105.8*
COc1ccc(OC)c(NC(=O)C2CCN(Cc3cnn(-c4ccccc4)c3-n3cccc3)CC2)c1 | 16.4µM* | -2.0% | ? | 23.1µM* | ? | -5.9
COc1ccccc1Nc1cc(C(=O)NCc2cccs2)c2ccccc2n1 | 25.9µM* | · | ? | · | · | ·
COc1ccccc1-c1cc(NC=O)c2ncc(-c3ccc(F)cc3)n2c1 | 13µM* | ? | 18.4µM* | · | 18.4µM* | -23.2
CCCCn1nc(C(=O)N(C)C2CCCCC2)c2ccccc2c1=O | ? | 0.0% | ? | ? | -9.5% | 11.2
CC1CCN(C(=O)c2[nH]cnc2C(=O)Nc2ccc(Cl)cc2)CC1 | ? | 5.8% | ? | -14.1% | 10.2% | -16.7
O=C(Nc1ccc(F)c(Cl)c1)C1Cc2c(-c3ccco3)ccnc2O1 (centres undefined) | 23.1µM* | -18.0% | 14.6µM* | · | -19.1% | 0.0

Assay outcomes as filed in PubChem BioAssay.
